From PubChem BioAssay (NCI) come the findings set out here.

About 79,000 compounds went through this panel and 15% of them were active in at least one assay; those are over-represented in the sample as a whole. Values without a mark were called inactive. The source made the active and inactive calls. No stated cut-off is given here; in the data, active means growth inhibition above about 70%; inactive means the rest.

A short description of assay [1]: NCI Yeast Anticancer Drug Screen. Data for the rad50 strain (AID 155).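 Further: 0% = growth of vehicle-only cultures of the same strain.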 As to conditions: S. cerevisiae rad50 strain growth inhibition; at 50.0 µM; stronger effect = higher value. Summed up:
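A DNA repair-deficient yeast mutant serves as the test organism; compound-induced growth inhibition is calculated against vehicle-treated cells.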

The nature of assay [2]: NCI Yeast Anticancer Drug Screen. Data for the mec2-1 strain (AID 157). The following applies: S. cerevisiae mec2-1 strain, at 50.0 µM, stronger effect = higher value. Summed up:
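Using mec2-1 yeast: add compound, measure growth, express inhibition versus vehicle-treated cultures.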

The nature of assay [3]: NCI Yeast Anticancer Drug Screen. Data for the sgs1 mgt1 strain (AID 161).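 Further: 0% = growth of cultures given vehicle only.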 As to conditions: S. cerevisiae sgs1 mgt1 strain, at 50.0 µM, stronger effect = higher value. Summed up: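 This yeast growth screen uses a strain with defined DNA-repair lesions; compound-treated growth is compared with vehicle-treated growth.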
Assay [4] is described as follows: NCI Yeast Anticancer Drug Screen. Data for the cln2 rad14 strain (AID 165).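 Further: 0% = growth equal to vehicle treated cultures.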 As to conditions: S. cerevisiae cln2 rad14 strain, at 50.0 µM, stronger effect = higher value. An outline of the steps: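 Yeast strain cln2 rad14, bearing defects in cell cycle control and DNA repair, serves as the test system; values reflect growth inhibition compared with vehicle.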
Assay [5] can be described thus: NCI Yeast Anticancer Drug Screen. Data for the bub3 strain (AID 167). The following applies: S. cerevisiae bub3 mutant strain, at 50.0 µM, stronger effect = higher value. An outline of the steps: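 Inhibition values come from growth of compound-treated mutant yeast normalised to vehicle-treated controls.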
A short description of assay [6]: NCI Yeast Anticancer Drug Screen. Data for the mlh1 rad18 strain (AID 175). The following applies: S. cerevisiae mlh1 rad18 strain growth inhibition; at 50.0 µM; stronger effect = higher value. An outline of the steps:
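Steps: expose repair-defective yeast to compound; measure growth; express inhibition against vehicle-treated controls.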

Consider `CCOC(=O)C1C(c2ccc(Cl)cc2Cl)NC(c2ccc(C)cc2)C(C(=O)OC)S1(=O)=O` (stereo unspecified), for which the growth inhibition in assay [1] is 13%; in assay [2] it was -9.8%; in assay [3] it was -8.85%; in assay [4], 27.3%; in assay [5], -5.1%; in assay [6], 27.1%.

For the compound `CC(=O)OCSc1ncnc2c1ncn2CN1CCOCC1`, the growth inhibition in assay [1] was 7.15%; in assay [2], 2.25%; in assay [3] it was -19.9%; in assay [4], 1.8%; in assay [5] it was -4.85%; in assay [6] it was 7.85%.

Regarding `NC(Cc1ccc(S(=O)(=O)O)cc1)C(=O)NC(Cc1ccc(S(=O)(=O)O)cc1)C(=O)NC(Cc1ccc(S(=O)(=O)O)cc1)C(=O)O` (stereo unspecified), the growth inhibition in assay [1] was -4.25%; in assay [2] it was -14.8%; in assay [3], 27.1%; in assay [4], -9.5%; in assay [5] it was 9.3%; in assay [6], -8.2%.

As to `O=C(NCCc1[nH]nc2c1C(=O)C=C(Nc1ccccc1)C2=O)OCc1ccccc1`, the growth inhibition in assay [1] was -29.7%; in assay [2] it was -15.8%; in assay [3], -32.4%; in assay [4] it was -21.9%; in assay [5], -29.1%; in assay [6] it was -52.8%.

For the compound `Cc1cc([N+](C)(C)C)c(C(C)C)cc1O`, the growth inhibition in assay [1] is -0.45%; in assay [2], 5.7%; in assay [3], 6.25%; in assay [4], 9.55%; in assay [5], 11%; in assay [6] it was 0.25%.

Take `COC1OC2COC(C)(C)OC2C1OS(=O)(=O)c1ccc(C)cc1` (stereo unspecified): the growth inhibition in assay [1] is -1.75%; in assay [2], 12.6%; in assay [3], 6.4%; in assay [4], -17.1%; in assay [5], -0.5%; in assay [6], 29.6%.

`CCCC(=O)Nc1cc(/C=C/C(=O)N2C[C@H]3C[C@@]34C2=CC(=O)c2[nH]cc(C)c24)n(C)c1`: the growth inhibition was 80.2% (active) in assay [1]; 89.3% (active) in assay [2]; 83.7% (active) in assay [3]; 81.2% (active) in assay [4]; 58% in assay [5]; 84.2% (active) in assay [6].

For `Nc1nc2nc3c(nc2c(=O)[nH]1)CN(c1ccc(C(=O)O)cc1)C3=O`, the growth inhibition in assay [1] was 19.4%; in assay [2], 5.6%; in assay [3], -5.05%; in assay [4], -7.45%; in assay [5], 14.7%; in assay [6] it was 11.4%.

Consider `O/N=C(/C(=N\O)c1ccco1)c1ccco1`, for which the growth inhibition was -26.1% in assay [1]; -46.5% in assay [2]; -13.8% in assay [3]; 2.45% in assay [4]; -24.1% in assay [5]; -8.3% in assay [6].

Turning to `CCN(/C=C/C=C(C#N)C#N)CC`, the growth inhibition is 6.05% in assay [1]; -5.3% in assay [2]; -9.05% in assay [3]; -15.8% in assay [4]; 6.35% in assay [5]; -12.7% in assay [6].

Consider `COC(=O)/C(=C/Cl)NC(C)=O`, for which the growth inhibition in assay [1] was 3.2%; in assay [2] it was -7.55%; in assay [3], -4.8%; in assay [4], -9.9%; in assay [5], 8.7%; in assay [6] it was 5.8%.

`C1C[S][Ge]2([S]CCS1)[S]CCSCC[S]2`: the growth inhibition is -10.4% in assay [1]; -30.5% in assay [2]; -16.6% in assay [3]; -15.5% in assay [4]; -30.6% in assay [5]; -14.8% in assay [6].

Turning to `CCCCCCCCSc1nc2ccc(N=Cc3ccccc3O)cc2s1`, the growth inhibition was 75% (active) in assay [1]; 31.7% in assay [2]; 73.3% (active) in assay [3]; 53.6% in assay [4]; 21.7% in assay [5]; 36.1% in assay [6].

Regarding `Cc1csc2nc(-c3ccccc3)[nH]c(=S)c12`, the growth inhibition in assay [1] was 5.5%; in assay [2] it was 6.4%; in assay [3], 10.9%; in assay [4], -22.8%; in assay [5], -4.8%; in assay [6] it was 6.75%.

As to `COCC(=O)c1ccc(C#N)cc1`, the growth inhibition in assay [1] was 4.35%; in assay [2], -20.2%; in assay [3] it was -7.25%; in assay [4] it was -39%; in assay [5], 4.45%; in assay [6], 2.2%.

Turning to `CCNC(=O)C(C(=O)OCCN(CC)CC)c1ccccc1` (stereo unspecified), the growth inhibition in assay [1] is 2.05%; in assay [2], 5.7%; in assay [3], -3.3%; in assay [4] it was -1.05%; in assay [5], -14.7%; in assay [6] it was 16.7%.

Take `CCO[C@@H]1C2C=CC(C2)[C@H]1[N+](=O)[O-]` (stereo partly specified): the growth inhibition was -11.8% in assay [1]; 12.2% in assay [2]; -5.65% in assay [3]; 15.4% in assay [4]; 3.05% in assay [5]; -5.4% in assay [6].

In the case of `N#CC1CCCC(c2ccccc2)(C2CCCCC2)C1=O` (stereo unspecified), the growth inhibition in assay [1] is 7.4%; in assay [2] it was 13.1%; in assay [3] it was 10.2%; in assay [4], 26.4%; in assay [5], 2.85%; in assay [6] it was -0.9%.

On to `O=C(c1ccco1)C(O)c1ccccc1` (stereo unspecified), for which the growth inhibition is 1.3% in assay [1]; 8.9% in assay [2]; -2.6% in assay [3]; -2.55% in assay [4]; -11.9% in assay [5]; 5.95% in assay [6].

As to `COC1=C(C(=O)c2ccc(OC)c(OC)c2)COC1=O`, the growth inhibition in assay [1] was -8.4%; in assay [2], -13.3%; in assay [3], -4.5%; in assay [4], -4.4%; in assay [5] it was 31.4%; in assay [6], 7.15%.

Consider `c1cc(OCC2CO2)ccc1OCC1CO1` (stereo unspecified), for which the growth inhibition is 41% in assay [1]; 19.9% in assay [2]; 33.1% in assay [3]; -24.9% in assay [4]; 8.8% in assay [5]; 49.4% in assay [6].
